In PubChem BioAssay AID1903 (Southern Research Specialized Biocontainment Screening …, 2009):
Screen size: about 310,000 compounds; about 1,200 (0.39%) were called active. How the calls were made is not given here. These entries were drawn from the full list. Measured potencies and affinities stand elsewhere.

Target: Large T antigen (Simian virus 40) (UniProt P03070)
Test: TAg ATPase/helicase activity blockers – biochemical (AID 1903)
Conditions: SV40 large T antigen ATPase/helicase inhibition assay; at 20 µM; stronger effect = higher value

Sequence of Large T antigen (Simian virus 40) (P03070 whole entry, looked up): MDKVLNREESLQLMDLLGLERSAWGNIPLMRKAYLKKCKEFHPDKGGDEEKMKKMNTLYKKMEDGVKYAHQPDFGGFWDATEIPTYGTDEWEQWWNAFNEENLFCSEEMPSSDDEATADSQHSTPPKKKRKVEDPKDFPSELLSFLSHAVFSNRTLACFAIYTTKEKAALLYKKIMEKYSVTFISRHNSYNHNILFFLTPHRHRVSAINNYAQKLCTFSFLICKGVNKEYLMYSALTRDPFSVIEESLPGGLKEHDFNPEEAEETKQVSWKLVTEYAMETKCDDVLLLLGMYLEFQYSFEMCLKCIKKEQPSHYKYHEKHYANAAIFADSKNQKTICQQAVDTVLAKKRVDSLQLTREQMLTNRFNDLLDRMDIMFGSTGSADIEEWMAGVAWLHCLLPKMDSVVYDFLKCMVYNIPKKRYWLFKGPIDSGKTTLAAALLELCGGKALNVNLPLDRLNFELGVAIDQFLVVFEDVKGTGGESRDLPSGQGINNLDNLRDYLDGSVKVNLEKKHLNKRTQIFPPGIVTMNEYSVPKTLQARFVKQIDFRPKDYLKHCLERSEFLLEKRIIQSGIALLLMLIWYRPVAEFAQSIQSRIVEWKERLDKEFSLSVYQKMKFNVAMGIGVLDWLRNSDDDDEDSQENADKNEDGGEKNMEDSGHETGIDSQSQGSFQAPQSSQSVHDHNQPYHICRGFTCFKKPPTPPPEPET

inhibition, inactive:
CCOc1ccc(C(Nc2cccnc2)c2cc(Cl)c3cccnc3c2O)cc1 (stereo unspecified) 15.7%
COc1ccccc1C(NC(C)=O)c1cc(Cl)c2cccnc2c1O (stereo unspecified) 3.72%
CCOC(=O)C1(Cc2ccccc2C)CCCN(S(=O)(=O)CC)C1 (stereo unspecified) 6.84%
Cc1ccc(C)c(S(=O)(=O)Nc2ccc(C(N)=O)cc2)c1 20.6%
Cc1cc(C)c(S(=O)(=O)Nc2ccc(O)cc2)cc1C 48.1%
Cc1cc(C)c(C)c(S(=O)(=O)Nc2ccc(O)cc2)c1C 30.2%
Cc1cc(C)c(S(=O)(=O)Nc2ccc(O)cc2)c(C)c1 29.1%
COCCOc1cc(N(CC(=O)N(C)C)S(=O)(=O)c2ccccc2)c(Cl)cc1Cl -5.2%
Cc1cc(C)c2c(=O)[nH]n(C3CCOC(C)(C)C3)c2n1 (stereo unspecified) 13.4%
O=C(Nc1ccccc1C(=O)Nc1nnc(C(F)(F)F)s1)c1ccccc1Cl 10.1%
CNC(=O)c1cc(S(=O)(=O)NCc2ccncc2)ccc1OC 11.8%
COc1ccccc1S(=O)(=O)CC(O)COc1ccc(F)cc1Cl (stereo unspecified) 4.29%
COc1ccc(/C=C/C(=O)C2CC2)cc1COc1c(C)cccc1C 7.52%
COC(=O)CC1SC(=O)NC1=Nc1ccc(C)cc1 (stereo unspecified) 0.63%
COC(=O)CC1SC(=O)NC1=Nc1ccc(OC)cc1 (stereo unspecified) 3.46%
Cc1cc(S(=O)(=O)NCc2ccccc2)ccc1OCC(=O)NCc1cccnc1 8.52%
O=C(COc1ccccc1Br)Nc1ccc2c(c1)OCCCO2 8.78%
COc1ccc(N2C(=O)CC(Sc3n[nH]c(-c4ccc(C)cc4)n3)C2=O)cc1 (stereo unspecified) 28.9%
CCOc1ccc(N2C(=O)CC(Sc3n[nH]c(-c4ccccc4)n3)C2=O)cc1 (stereo unspecified) 33.8%
Cc1nc2ccccc2n1CC(=O)NCCN1CCOCC1 21.1%
CCCCn1c(N)c(N(CCOC)C(=O)COC(=O)CSc2cc(C)c3ccccc3n2)c(=O)[nH]c1=O 11.3%
Oc1ccccc1Nc1nc(NCC2CCCO2)c2ccccc2n1 (stereo unspecified) 31.9%
OCCNc1nc(Nc2ccc(Br)cc2)nc2ccccc12 2.29%
OCCNc1nc(Nc2ccccc2)nc2ccccc12 1.4%
c1ccc(Nc2nc(NCC3CCCO3)c3ccccc3n2)cc1 (stereo unspecified) 5.53%
CC(C)CSc1nc2ccccc2[nH]1 4.9%
CC(NC(=O)c1cccnc1)C(=O)N1CCCCC1 (stereo unspecified) 11.9%
CC1CC1c1ccc(/C=C(\C#N)C(=O)Nc2ccccc2Cl)o1 (stereo unspecified) 19.3%
O=C(Cn1c(O)c(/C=C2\C=Nc3ccc(Br)cc32)sc1=O)N1CCCC1 2.37%
O=C(Nc1ccccc1F)c1ccc(CN2CCc3ccccc3C2)cc1 -1.04%
CC(C)c1cccc(C(C)C)c1NC(=O)CN1C(=O)NC2(CCCC2)C1=O 1.52%
c1ccc(C(c2nnnn2C2CCCC2)N2CCN(c3ccccc3)CC2)cc1 (stereo unspecified) 11.2%
c1ccc(C(c2ccccc2)N2CCN(C(c3ccccn3)c3nnnn3C3CCCC3)CC2)cc1 (stereo unspecified) -0.29%
CCC(C)(C)n1nnnc1C(c1ccc2ncccc2c1)N1CCN(c2nc3ccccc3s2)CC1 (stereo unspecified) 9.88%
CC(C)(C)n1nnnc1C(c1cccnc1)N1CCN(c2ccccc2)CC1 (stereo unspecified) 3.3%
c1cc(C(c2nnnn2C2CCCC2)N2CCOCC2)ccn1 (stereo unspecified) 4.22%
CCC(C)(C)n1nnnc1C(c1ccc2ncccc2c1)N1CCCCCC1 (stereo unspecified) 3.78%
CC(C)(C)n1nnnc1C(c1ccncc1)N1CCCCCC1 (stereo unspecified) 17.8%
c1ccc(C(c2nnnn2C2CCCC2)N2CCCCCC2)nc1 (stereo unspecified) 4.88%
Cc1nn(CC(=O)N/N=C/c2cccs2)c(C)c1[N+](=O)[O-] 11.7%
O=C(Nc1ccc(N2CCN(C(=O)c3ccccc3F)CC2)cc1)c1ncn[nH]1 8.25%
Cc1ccc2nc(Cl)c(/C=N/NC(=O)CN3CCOCC3)cc2c1 11.5%
COc1ccc(C(Nc2ccccn2)c2c(NC(=O)c3ccco3)sc(C)c2C)cc1 (stereo unspecified) 14.4%
Cc1cc(C)n(CC(=O)NC2CCCc3c2cnn3-c2ccc(C)c(C)c2)n1 (stereo unspecified) 2.04%
CC(C)C(CCN1C(=O)c2ccccc2C1=O)c1ccco1 (stereo unspecified) 16.2%
CCCN(C(=O)CCSc1ccc(F)cc1)c1c(N)n(Cc2ccccc2)c(=O)[nH]c1=O 5.85%
CCCCCCC(=O)Nc1nnc(CC)s1 4.74%
COc1ccc(CC(=O)N/N=C/c2sccc2C)cc1 4.71%
O=C(Nc1cccc2ccccc12)N1CC=CCC1 5.64%
CCOc1ccc(C(=O)NC(=S)Nc2ncccc2C)cc1[N+](=O)[O-] 5.78%
COc1ccc(-c2noc(N3CCCC(C(=O)Nc4ccc(F)cc4F)C3)n2)cc1 (stereo unspecified) 5.72%
O=C1N/C(=C/c2ccc(Br)s2)C(=O)N1c1ccccc1 8.81%
CC1=NN(c2ccc(C)cc2)C(=O)/C1=C\c1ccc(Br)s1 -1.11%
Cc1ccc(S(=O)(=O)N2CCCCC2)cc1C(=O)NC1CC(C)(C)NC(C)(C)C1 13.5%
COC(=O)C1=C(O)/C(=C\c2ccc(OCC(=O)Nc3ccccc3)cc2)N=C1C 4.47%
CCOC(=O)C1=C(O)/C(=C\c2ccc(OC)c(OC)c2)N=C1C 4.98%
COC(=O)C1=C(O)/C(=C\c2sccc2C)N=C1C 10.2%
COC(=O)C1=C(O)/C(=C\c2ccc(OCC(=O)Nc3ccccc3OC)cc2)N=C1C -3.54%
COC(=O)C1=C(O)/C(=C\c2ccc(OCC(=O)Nc3ccc(OC)cc3)cc2)N=C1C 7.17%
CCOC(=O)C1=C(O)/C(=C/c2cc(OC)c(OC)c(OC)c2)N=C1C 3.44%
C=CCc1cccc(CNc2nc3ccccc3n2CCN2CCOCC2)c1O -5.32%
O=C(/C=C/c1cccc(Br)c1)NC1CCN(Cc2ccccc2)CC1 7.35%
Oc1ccccc1N=Cc1sc2ccccc2c1Cl 19.7%
CSc1ccccc1NC(=O)CSc1nncs1 14.5%
CN(C(=O)C1CCCO1)c1nnc(-c2ccccn2)s1 (stereo unspecified) 8.98%
CCN(CC)c1ccc(NC(=O)CN2CCN(CC(=O)Nc3ccc(F)cc3)CC2)cc1 26.9%
CC(=O)c1ccc(NC(=O)Cn2nc(C)c([N+](=O)[O-])c2C)cc1 4.55%
CN(C)c1ccc(NC(=O)CN2C(=O)CC(c3ccccc3)=Nc3ccccc32)cc1 47%
Cc1nn(CC(=O)Nc2ccc(S(=O)(=O)N(C)C)cc2)c(C)c1[N+](=O)[O-] 10.9%
O=C(CN1CCCC1)Nc1ccc(F)cc1 -4.88%
CN1CC(=O)N(CC(=O)Nc2ccc(N(C)C)cc2)c2ccccc2C1=O 37.1%
CCc1ccc(NC(=O)CC2NCCNC2=O)cc1 (stereo unspecified) 8.15%
Cc1ccc(NC(=O)CC2NCCNC2=O)cc1 (stereo unspecified) 5.94%
CC12CCC(c3n[nH]c(=S)nc31)C2(C)C (stereo unspecified) 24.4%
Cc1ccc(SCC(=O)OCC(=O)NC2CCCCCC2)cc1 12.4%
O=C(CNC(=O)C12CC3CC(CC(C3)C1)C2)NC1=NCCS1 14.4%
Cn1ccc(C(=O)Oc2ccc(C(=O)Nc3ccc(F)cc3F)cc2)n1 1.18%
O=C(COC(=O)c1ccc(Cl)nc1)NCCNC(=O)COC(=O)c1ccc(Cl)nc1 14.5%
CC(=O)C1=C(O)C(=O)N(c2ccc(O)cc2)C1c1ccc(C)cc1 (stereo unspecified) 23.3%
Cn1cc(C(=O)Nc2ccc(F)c(Cl)c2)cn1 8.31%
COc1cccc(S(=O)(=O)Nc2ccc(C(=O)N3CCCCCC3)cc2)c1 -1.76%
COc1ccc(CN2CCN(C(=O)CC(C)C)CC2)c2ccccc12 0.53%
C/C(=C\C(=O)c1ncc(C(F)(F)F)cc1Cl)N(C)C 9.23%
Cn1cc(CN2CCC(n3nccc3NC(=O)Cc3ccccc3)CC2)cn1 2.67%
O=C(NC(NCC1CCCO1)C(Cl)(Cl)Cl)c1cccc2ccccc12 (stereo unspecified) 2.66%
NC(=O)c1cc(-c2ccccc2)sc1NC(=O)CN1CCCCC1 25.6%
CCc1cccc(N(C(=O)c2csnn2)C(C(=O)NC(C)(C)C)c2ccncc2)c1 (stereo unspecified) 14.2%
Cc1ccc(SCC(=O)Nc2ccc3c(c2)C(=O)N(C)C3=O)cc1 3.52%
CCN(CC)c1ccc(NC(=O)COC(=O)CCC(=O)c2ccc(F)cc2)cc1 26.6%
CCN(CC)c1ccc(NC(=O)CN2CCN(c3ccc(F)cc3)CC2)cc1 22.8%
CCN(c1ccc(NC(=O)COC(=O)CCC(=O)c2ccc(F)cc2)cc1)C(C)C 23.7%
CC(C)(C)NC(=O)CN1CCC(O)(c2ccccc2)CC1 -0.59%
O=C(CN1CCN(c2ccc(Cl)cc2)CC1)Nc1ccc(F)cc1 5.08%
CCc1ccc(NC(=O)Cn2ncn3c(cc4ccccc43)c2=O)cc1 8.68%
CC(C)c1ccc(NC(=O)Cn2ncn3c(cc4ccccc43)c2=O)cc1 5.59%
CCN1CCN(CC(=O)Nc2ccc(N(C)C)cc2)CC1 15.6%
